Measurements as given in the OligoGym collection.

Target: GPR137
Test: pooled miR-30 sensor sort-seq; sequence = guide strand
Conditions: shRNA
Also: reference of the scale not given here.

Sequence | sensor-assay potency score (higher = more potent)
TGGTCAGACACATTGTACCAGC | -1.27
TTGGCCTCCAGGTAGATGCTAG | -0.691
TAGCTGAGACGCTTGTGCCCAT | -0.72
TCAGACACATTGTACCAGCCGT | -0.426
ATGACGAACAGGGAGTCGCTCA | -1.35
TCATTCACCAGGTCCGCCTGGT | 0.279
AAGAACTGCAGGCAGACGGGGC | -0.842
TAGAGCAGGACCATGGCGCCAC | -0.353
TCCAGGTAGATGCTAGTGGAGG | -2.54

Target: GPR172A
Test: as above
Conditions: shRNA

Sequence | sensor-assay potency score (higher = more potent)
TTCTGCTGTGGAACACGTGATA | -0.914
TGGAACACGTGATAGATGCTGG | -0.57
TTCACGTAGGAGAACACGCCAA | -0.595
TTGGTCAGCGCGTTGGTGGCGG | -0.894
TGATAGAAGCTGATAGGCCTTA | -0.123
TGACATTCGAGGCACAGCATGC | -1.17
AAGAATGACCGTAAGAAGCGAG | -0.349
TTGGTGGCTCTTGCAGTGGTGA | -1.5
TTAGGGTCTGGACCAGGGGTGG | -1.64
TGACCCAGGAAGAATGACCGTA | -0.348
AAAACGCTCAAGGAAGTCGAGC | -1.04
TCACGTAGGAGAACACGCCAAG | -1.31

Target: GPR173
Test: as above
Conditions: shRNA

Sequence | sensor-assay potency score (higher = more potent)
TTCACCCTTGACCTCGTCCATG | -1.32
TGAAGGTCCATGAAGAGCCGTG | -0.497
TGCACTGGCTTCATCTTGCGGT | -0.396
AAGGCCACAATCTTGCAGCTGA | 0.463
TAGCGGGTGACGCTGATGCAGA | -1.36
TTTCACAAACACTCGCCAGTAG | -0.0654
AATCAGTCCTAGCAGTACCAGC | -1.44
TTGCCGTAGACAGCATGGGTAG | -1.57
TACTCGAAGAGGAGCAGCTTGC | -1.59
TAAACTTGTAGGTGCCCACGTC | 0.745
ATAAAGGCCACAATCTTGCAGC | -0.595
TCACGCACATAATCAGTCCTAG | -0.629

Target: GPR176
Test: as above
Conditions: shRNA

Sequence | sensor-assay potency score (higher = more potent)
TTTTTAATGAACCTGTTGGTGA | -0.59
TAGAGGACTGAGTAGTACCTGT | -0.351
TTGGTTACTGCAAACACAGGGA | 0.111
TTGCTCCAGACTTCCGTGCAGG | -0.956
TTGAACACGGTTGTGCGGCAAG | -0.817
TAACACCATGAAGTTTCCGAGC | -1.48
TTTATTGTTTCTGCTCATCTTC | -0.299
